{"source": "PubChem BioAssay (NCI)", "experiment_in_all_cases": "NCI-60 one-dose screen, 48 h (100 = growth as untreated, 0 = no growth, -100 = all killed)", "conditions_in_all_cases": "10 µM unless noted", "key": {"[1]": {"system": "NCI-H23 lung"}, "[2]": {"system": "NCI-H226 lung"}, "[3]": {"system": "NCI-H322M lung"}, "[4]": {"system": "HOP-62 NSCLC"}, "[5]": {"system": "NCI-H460 lung"}, "[6]": {"system": "HOP-92 NSCLC"}, "[7]": {"system": "NCI-H522 lung"}, "[8]": {"system": "A549/ATCC NSCLC"}, "[9]": {"system": "786-0 renal"}, "[10]": {"system": "COLO 205 colon"}, "[11]": {"system": "DU-145 prostate"}, "[12]": {"system": "K-562 leukemia"}, "[13]": {"system": "MALME-3M melanoma"}, "[14]": {"system": "MDA-MB-231 breast"}, "[15]": {"system": "RXF 393 renal"}, "[16]": {"system": "SF-268 CNS"}, "[17]": {"system": "SF-295 CNS"}, "[18]": {"system": "SF-539 CNS"}, "[19]": {"system": "UACC-257 melanoma"}, "[20]": {"system": "M14 melanoma"}}, "note": "Compounds without any hit were thinned out: in the full panel of roughly 83,000, 20% have a hit.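 48-hour exposure, single concentration, 96-well plates; percent growth endpoint where 0 means no net growth. Active: below 10.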 Unmarked numbers belong to inactive results. Calls of active or inactive are those of the source."}
{"smiles": "O=C(CSc1nnc2n1S(=O)(=O)c1ccccc1N2c1ccccc1)Nc1nc2ccc(F)cc2s1", "values": [{"measurement": "growth", "setting": "[1]", "value": 80.3, "unit": "%"}, {"measurement": "growth", "setting": "[2]", "value": 93.2, "unit": "%"}, {"measurement": "growth", "setting": "[3]", "value": 113, "unit": "%"}, {"measurement": "growth", "setting": "[4]", "value": 82.3, "unit": "%"}, {"measurement": "growth", "setting": "[5]", "value": 106, "unit": "%"}, {"measurement": "growth", "setting": "[6]", "value": 88, "unit": "%"}, {"measurement": "growth", "setting": "[7]", "value": 87.2, "unit": "%"}, {"measurement": "growth", "setting": "[8]", "value": 93.3, "unit": "%"}, {"measurement": "growth", "setting": "[9]", "value": 96.2, "unit": "%"}, {"measurement": "growth", "setting": "[10]", "value": 106, "unit": "%"}, {"measurement": "growth", "setting": "[11]", "value": 114, "unit": "%"}, {"measurement": "growth", "setting": "[12]", "value": 98.5, "unit": "%"}, {"measurement": "growth", "setting": "[13]", "value": 87.4, "unit": "%"}, {"measurement": "growth", "setting": "[14]", "value": 98.9, "unit": "%"}, {"measurement": "growth", "setting": "[15]", "value": 87.1, "unit": "%"}, {"measurement": "growth", "setting": "[16]", "value": 97.2, "unit": "%"}, {"measurement": "growth", "setting": "[17]", "value": 91.5, "unit": "%"}, {"measurement": "growth", "setting": "[18]", "value": 102, "unit": "%"}, {"measurement": "growth", "setting": "[19]", "value": 111, "unit": "%"}, {"measurement": "growth", "setting": "[20]", "value": 96.5, "unit": "%"}]}
{"smiles": "COc1ccc(/C=C2\\COc3ccc(O)c(O)c3C2=O)cc1", "values": [{"measurement": "growth", "setting": "[1]", "value": 33.2, "unit": "%"}, {"measurement": "growth", "setting": "[2]", "value": 67.4, "unit": "%"}, {"measurement": "growth", "setting": "[3]", "value": 47.9, "unit": "%"}, {"measurement": "growth", "setting": "[4]", "value": 10.8, "unit": "%"}, {"measurement": "growth", "setting": "[5]", "value": 19.2, "unit": "%"}, {"measurement": "growth", "setting": "[6]", "value": "-6.45% (active)"}, {"measurement": "growth", "setting": "[7]", "value": "-60.5% (active)"}, {"measurement": "growth", "setting": "[8]", "value": 38.1, "unit": "%"}, {"measurement": "growth", "setting": "[9]", "value": "-40.9% (active)"}, {"measurement": "growth", "setting": "[10]", "value": 66.2, "unit": "%"}, {"measurement": "growth", "setting": "[11]", "value": 19.4, "unit": "%"}, {"measurement": "growth", "setting": "[12]", "value": 13.4, "unit": "%"}, {"measurement": "growth", "setting": "[13]", "value": "-26.3% (active)"}, {"measurement": "growth", "setting": "[14]", "value": "-11.4% (active)"}, {"measurement": "growth", "setting": "[15]", "value": "2.29% (active)"}, {"measurement": "growth", "setting": "[16]", "value": "2.86% (active)"}, {"measurement": "growth", "setting": "[17]", "value": 48.5, "unit": "%"}, {"measurement": "growth", "setting": "[18]", "value": "-36.9% (active)"}, {"measurement": "growth", "setting": "[19]", "value": 14.8, "unit": "%"}, {"measurement": "growth", "setting": "[20]", "value": "8.06% (active)"}]}
{"smiles": "C/C(=N\\NC(=O)c1ccccc1O)c1cccc(/C(C)=N/NC(=O)c2ccccc2O)n1", "values": [{"measurement": "growth", "setting": "[1]", "value": 44.4, "unit": "%"}, {"measurement": "growth", "setting": "[2]", "value": 50, "unit": "%"}, {"measurement": "growth", "setting": "[3]", "value": 38.7, "unit": "%"}, {"measurement": "growth", "setting": "[4]", "value": 30.3, "unit": "%"}, {"measurement": "growth", "setting": "[5]", "value": 21.3, "unit": "%"}, {"measurement": "growth", "setting": "[6]", "value": 43.5, "unit": "%"}, {"measurement": "growth", "setting": "[7]", "value": 61.4, "unit": "%"}, {"measurement": "growth", "setting": "[8]", "value": 54.6, "unit": "%"}, {"measurement": "growth", "setting": "[9]", "value": 33.6, "unit": "%"}, {"measurement": "growth", "setting": "[10]", "value": 35.2, "unit": "%"}, {"measurement": "growth", "setting": "[11]", "value": 55.8, "unit": "%"}, {"measurement": "growth", "setting": "[12]", "value": 57.2, "unit": "%"}, {"measurement": "growth", "setting": "[13]", "value": 20.9, "unit": "%"}, {"measurement": "growth", "setting": "[14]", "value": 52.7, "unit": "%"}, {"measurement": "growth", "setting": "[15]", "value": 93.7, "unit": "%"}, {"measurement": "growth", "setting": "[16]", "value": 31.8, "unit": "%"}, {"measurement": "growth", "setting": "[17]", "value": "7.95% (active)"}, {"measurement": "growth", "setting": "[18]", "value": "-24.4% (active)"}, {"measurement": "growth", "setting": "[19]", "value": 87.6, "unit": "%"}, {"measurement": "growth", "setting": "[20]", "value": 48.6, "unit": "%"}]}
{"smiles": "O=C1/C(=C/c2ccc(Cl)cc2)COc2ccc(O)cc21", "values": [{"measurement": "growth", "setting": "[1]", "value": 90.9, "unit": "%"}, {"measurement": "growth", "setting": "[2]", "value": 98.8, "unit": "%"}, {"measurement": "growth", "setting": "[3]", "value": 94.8, "unit": "%"}, {"measurement": "growth", "setting": "[4]", "value": 102, "unit": "%"}, {"measurement": "growth", "setting": "[5]", "value": 102, "unit": "%"}, {"measurement": "growth", "setting": "[6]", "value": 95.9, "unit": "%"}, {"measurement": "growth", "setting": "[7]", "value": 13.9, "unit": "%"}, {"measurement": "growth", "setting": "[8]", "value": 89, "unit": "%"}, {"measurement": "growth", "setting": "[9]", "value": 64.2, "unit": "%"}, {"measurement": "growth", "setting": "[10]", "value": 78.2, "unit": "%"}, {"measurement": "growth", "setting": "[11]", "value": 89.7, "unit": "%"}, {"measurement": "growth", "setting": "[12]", "value": "2.41% (active)"}, {"measurement": "growth", "setting": "[13]", "value": 94.9, "unit": "%"}, {"measurement": "growth", "setting": "[14]", "value": 86, "unit": "%"}, {"measurement": "growth", "setting": "[15]", "value": 97.9, "unit": "%"}, {"measurement": "growth", "setting": "[16]", "value": 79.3, "unit": "%"}, {"measurement": "growth", "setting": "[17]", "value": 101, "unit": "%"}, {"measurement": "growth", "setting": "[18]", "value": 88.1, "unit": "%"}, {"measurement": "growth", "setting": "[19]", "value": 104, "unit": "%"}, {"measurement": "growth", "setting": "[20]", "value": 86, "unit": "%"}]}
